Bioassay records from PubChem.
FECH block: blocks human mitochondrial ferrochelatase activity; purified FECH, Ni-mesoporphyrin absorbance 550 nm; calls only at 10 µM (by protocol); hit rate 3.3% among 20,000; AID 1671448;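 active = enzyme reaction rate more than 3 SD below the solvent-only control wells on the same plate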;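 also: lower slope than DMSO wells means FECH inhibition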
Target sequence (P22830 whole entry, looked up): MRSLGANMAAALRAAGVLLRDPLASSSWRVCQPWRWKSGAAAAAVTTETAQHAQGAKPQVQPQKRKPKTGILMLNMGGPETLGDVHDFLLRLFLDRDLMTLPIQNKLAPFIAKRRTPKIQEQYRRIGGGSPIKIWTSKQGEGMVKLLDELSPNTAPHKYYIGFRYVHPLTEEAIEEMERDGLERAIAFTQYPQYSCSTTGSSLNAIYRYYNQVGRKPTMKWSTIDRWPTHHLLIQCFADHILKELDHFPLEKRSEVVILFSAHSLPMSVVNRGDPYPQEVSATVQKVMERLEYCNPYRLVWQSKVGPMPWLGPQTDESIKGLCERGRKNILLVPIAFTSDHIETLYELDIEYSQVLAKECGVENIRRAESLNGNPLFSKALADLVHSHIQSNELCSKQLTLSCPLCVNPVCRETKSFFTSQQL
The depositor's hits bear a star; i = inactive; + = active, no number. This is one part of a sample in which hits are shown more often than they occur.

SMILES	FECH block
Cc1cc(C)c(OCCNC(=O)CCn2c(C)cc(C)nc2=O)c(C)c1	i
CCc1cccc(NC(=O)CCC(=O)NCc2ncc[nH]2)c1	i
Cc1cccnc1CN(C)c1ncnc2c1CCN(C(=O)C1CC1)C2	i
COc1ccc(CNc2nc3nc(CNc4cccc(OC)c4)cc(=O)n3[nH]2)cc1	i
Cc1ccc(C2=CC(c3ccccc3Cl)n3nc(NC(=O)CC(C)C)nc3N2)cc1 (stereo not given)	+
COc1cc(OC)cc(C(=O)Nc2cc(N3CCCS3(=O)=O)ccc2C)c1	i
CCOc1ccc(-c2nc(CSc3nc4c(c(=O)[nH]3)CCC4)c(C)o2)cc1	i
Cc1nc2ncnn2c(Sc2ccc(NC(=O)Nc3ccccc3F)cc2)c1C	i
Cc1ccc(NC(C)C)c(C(=O)N2CCCCCC2)c1	i
Cc1nc(C(C)NC(=O)c2ccccc2-c2ccccc2)n[nH]1 (stereo not given)	i
Cc1ccc(S(=O)(=O)N(Cc2c(F)cccc2Cl)c2nc3nc(C)c(Cl)c(C)n3n2)cc1	i
O=C(CN1CCN(Cc2ccc(F)cc2Cl)S1(=O)=O)Nc1ccc(Br)cc1	i
COc1ccnc(CN2CCC3(CC2)c2ccccc2CC3O)c1OC (stereo not given)	i
CC(=O)Nc1cccc(NS(=O)(=O)c2cc(N3C(=O)CCS3(=O)=O)ccc2C)c1	i
COc1ccccc1Cn1c(CNS(=O)(=O)c2ccc(C(C)(C)C)cc2)nc2cccnc21	+
CCn1nc(CC(C)C)cc1C(=O)N1CCC2(CC1)NCCNC2=O	i
CNC(=O)[C@@H]1C[C@H](N)CN1Cc1cc(OC)c(OC)cc1F	i
Cc1cc(C)n2nc(CN(C(=O)c3ccc(C(C)(C)C)cc3)c3cccc(Cl)c3)nc2n1	i
Cc1cnccc1NCCNC(=O)c1cn2c(n1)CNCC2	i
CC1=NOC(C(=O)NCCOc2ccccc2F)C1 (stereo not given)	i
COC(=O)CNS(=O)(=O)c1cc(N2C(=O)CCS2(=O)=O)ccc1OC	i
O=C(O)c1ccccc1C1CCN(C(=O)CCCOc2ccccc2)C1 (stereo not given)	i
CCOc1ccccc1NC(=O)CN1CCN(Cc2ccc(F)cc2Cl)S1(=O)=O	+
CCc1cc(Sc2ccccc2NC(=O)c2ccc(OC)c(OC)c2)n2ncnc2n1	i
O=C(NC1CC(=O)N(CCc2ccccc2)C1)c1ccc(-c2ncn[nH]2)cc1 (stereo not given)	i
SMILES	FECH block
Cc1cc(C)cc(-n2c(CN3CCN(S(=O)(=O)c4c(C)cc(C)cc4C)CC3)nc3cccnc32)c1	i
CC(C)c1nc(CN(C)C(C)C(=O)Nc2nccs2)cs1 (stereo not given)	i
Cc1cccc(-c2cc(N3CCN(S(=O)(=O)c4ccc(CC(C)C)cc4)CC3)ncn2)c1	+
O=c1cncc(-c2cc(O)cc(CCC3CCCCN3)c2)[nH]1 (stereo not given)	i
CCCc1cc(Sc2ccc(NC(=O)Nc3cccc(OC)c3)cc2)n2ncnc2n1	+
OC[C@H]1CCN(c2ccc3cccc(Cl)c3n2)C[C@H]1O	i
Cc1cccc(NCc2nc3nc(C)c(Cc4ccc(Cl)cc4)c(=O)n3[nH]2)c1C	+
O=C1CN(Cc2ccccc2)S(=O)(=O)c2ccccc2N1Cc1ccccc1F	+
CCc1nnsc1C(=O)N1CC[C@@H](c2ccc3ccccc3c2)[C@H](O)C1	i
O=C(O)c1[nH]ncc1CN1CC[C@@]2(O)CCCC[C@H]2C1	i
Cc1cc(C)n(C)c(=O)c1C(=O)NCc1ccccc1Cn1cccn1	i
CCOCCn1cnc(-c2ccccc2)c1-c1ccc(S(=O)(=O)NC)cc1	i
CC(C)c1cc(C(=O)N2CCC3(CC2)C(=O)NCCN3C)cs1	i
CC(C)(C)c1ccc(-c2nc3nc(CNc4ccccc4)cc(=O)n3[nH]2)cc1	+
CCc1cc(Sc2ccccc2NC(=O)c2cccc(F)c2)n2nc(C)nc2n1	i
COc1ccc(CC(=O)Nc2ccccc2Sc2c(C)c(C)nc3nc(-c4ccccc4)nn23)cc1	i
CC(C)OCCCNc1nc(Nc2ccc(F)cc2)c2cnn(-c3ccccc3)c2n1	i
Cc1ccc(NCc2cc(=O)n3[nH]c(NCc4ccccc4Cl)nc3n2)cc1	+
Cc1ccccc1N1C(=O)N(CC(=O)NC2CCCC2)c2ccccc2S1(=O)=O	i
COc1ccc(F)cc1-c1nccn1C(C)CCCC(C)(C)O (stereo not given)	i
CCc1cccc(NC(=O)CSc2cc(Oc3cc(C)cc(C)c3)ncn2)c1	+
CC1Cc2cc(-n3cnnc3)ccc2O1 (stereo not given)	i
CS(=O)(=O)N1CCN(c2cc(-c3ccc(F)cc3)ncn2)CC1	+
CCOc1ccc(NC(=O)CN2CCCN(Cc3ccccc3)S2(=O)=O)cc1	+
O=C(Nc1cccnc1)C1CCN(c2ccc(-c3cccs3)nn2)CC1	i
SMILES	FECH block
O=C(CN1C(=O)CC(c2ccccc2Cl)=Nc2ccccc21)Nc1ccccc1	i
Cc1cc2ccccc2n1CCC(=O)NCc1nc(CC(C)C)no1	i
COc1cccc(-c2noc3c2CN(CCCc2cccnc2)CC3)c1	i
O=C(C1CCN(c2ccc(-c3cccs3)nn2)CC1)N1CCOCC1	i
CCc1nc(OCC(=O)NCc2cccc(OC)c2)c2c(-c3ccc(F)cc3)noc2n1	+
O=C(NC1CCCCC1)C(=O)N1CCN2C(=O)CNC(=O)C2C1 (stereo not given)	i
Cc1cccc(CN2CCCN(CC(=O)NCCCc3ccccc3)S2(=O)=O)c1	i
COc1ccc(N2C(=O)CCS2(=O)=O)cc1S(=O)(=O)Nc1ccc(C)cc1C	i
Cc1cc(C)c(CN2CCN(Cc3ccccc3C)S2(=O)=O)c(C)c1	i
Cc1noc(C)c1CCn1c(=O)c2cnc(-c3cccs3)nc2n(C)c1=O	i
O=C(Nc1nc2n(n1)C(c1ccccc1Cl)C=C(c1ccccc1)N2)c1ccccc1 (stereo not given)	i
CCc1ccccc1NC(=O)CN1CCCN(Cc2ccc(Cl)cc2)S1(=O)=O	i
CCCc1cc(=O)n2[nH]c(CNc3ccccc3Cl)nc2n1	i
Clc1ccc(Nc2nc(N3CCN(c4ccccc4)CC3)nc3c2cnn3-c2ccccc2)cc1	i
Cc1cccc2[nH]nc(-c3cccnc3)c12	i
CCCN(c1nc2nc(C)cc(C)n2n1)S(=O)(=O)c1ccccc1	i
Cc1ccc(C)c(S(=O)(=O)NCc2nc3cccnc3n2C)c1	i
Cc1ccc(CNC(=O)c2nc[nH]c2C(=O)NCc2ccccn2)o1	+
O=C(CCCN1C(=O)c2cccnc2Sc2ccccc21)Nc1cc(-c2cccc(Cl)c2)no1	i
Cc1ccc(Nc2cc(C)nc(N3CCN(S(=O)(=O)c4ccc(Br)cc4)CC3)n2)cc1	i
Cc1ccccc1-c1nc2nc(CN3CCOCC3)cc(=O)n2[nH]1	i
CCc1c(C)nc2ncnn2c1Sc1ccccc1NC(=O)C(C)C	i
Cc1cccc(C(=O)Nc2ccccc2Sc2c(C)c(C)nc3ncnn23)c1	+
CC(C)CCNC(=O)c1nc[nH]c1C(=O)N1CCC(O)(c2ccc(Cl)cc2)CC1	i
Cc1ccc(C(=O)Nc2nc3n(n2)C(c2ccccc2)C=C(c2ccccc2)N3)cc1 (stereo not given)	i
